Inconclusive results are not listed. Unmarked numbers belong to inactive results. Calls of active or inactive are those of the source. The call rests on the fitted dose curve; in most records, active means well fitted inhibition curve with a large enough effect; inconclusive means small, poorly fitted or top-dose-only effect, or effect the other way; inactive means flat fitted curve, though single readings scatter.
Potency means the concentration at half of the fitted maximal effect.

This assay is described as follows: qHTS for Inhibitors of Plasmodium falciparum (GB4) proliferation (AID 504315). Further: nearly all actives have a fitted effect of over 50% in size.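 On activity change, negative = inhibition: 0% = DMSO vehicle and -100% = 0.29 µM artemisinin control.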 The settings on record: P. falciparum GB4 in erythrocytes, SYBR Green DNA, 72 h; series mostly up to 6.7 µM; activity change, negative = inhibition: at the top concentration. In a few lines:
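Parasite growth measured as SYBR Green DNA fluorescence (ex 485, em 535 nm) after overnight lysis following 72 h culture at 37 °C, 0.3% parasitemia, 2.5% hematocrit. Values normalized against DMSO and 0.29 uM artemisinin controls, with plate-stack correction.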
In general terms: Quantitative high-throughput screening tests each substance at several concentrations.
For `C=C(C(C)=O)C(O)c1ccc(Cl)cc1` (centres undefined), the “activity change, negative = inhibition” value was 13.3%. Same read-out and setting: the value for `COc1ccc(COC(=O)NN=C2C[C@@H](O)[C@@H](O)[C@@H]3[C@H]4C(=O)N(Cc5ccc6c(c5)OCO6)C(=O)[C@@H]4CC[C@H]23)cc1` was -1.69%; that for `COC[C@H]1O[C@@H](c2c(OC)cc(OC)cc2OC)[C@H](OC)[C@@H](OC)[C@H]1OC` was 9.66%; that for `CC(=O)OC[C@H]1O[C@@H](ON=C(C)CCN2CCCCc3nc(C)c(C)cc32)[C@H](OC(C)=O)[C@@H](OC(C)=O)[C@H]1OC(C)=O` was -2.24%. As to `COC(=O)N1C2CC3(C)CC(=O)CC1(C)C3c1ccccc12` (centres undefined), the Potency entry was “inactive”. As to `C=CCOC(=O)N[C@@H](Cc1ccccc1)C(C(=O)OC)=C(C)NCc1ccccc1`, the “activity change, negative = inhibition” value was 4.7%.

For `CCC=CCCC(OC(=O)c1ccc(Br)cc1)C1=CCCCC1=O` (centres undefined), the “activity change, negative = inhibition” value is -2.96%. On the same count and under the same terms, the result for `COC(=O)CC=C[C@@H](C)[C@H](NC(=O)OC)c1ccccc1Br` reads 1.52%; that for `CC(C)(C)Nc1oc(-c2ccccc2)nc1-c1ccc(C(F)(F)F)cc1`, -14.8%; that for `COc1cc2c(cc1OC)[C@@H]1O[C@](c3ccsc3)(C2)Oc2cc(-c3ccccc3)oc(=O)c21`, -4.51%. Still for that read-out and setting: the result for `COC(=O)C(Cc1cc(Br)c(OC)c(Br)c1O)=NO` reads 11.1%; that for `CC(C)=NOCc1ccc(-c2cn([C@@H]3COC[C@@H]3O)nn2)cc1`, -0.726%; that for `COC(=O)[C@@H]1[C@@H](c2ccccc2)NC(=O)N(Cc2ccccc2)[C@@H]1C`, 13.4%. Consider `CCCCc1nc2c(c3c1C[C@H](C)OC3)CN(C(=O)Cc1cccs1)CC2`, for which the Potency entry was “inactive”. With `CN1c2ccccc2[C@@]2(O)C(=O)[C@@]1(C)[C@@H]1CCC=C[C@H]12`, the “activity change, negative = inhibition” value was 10.9%.

As for `CC=CCCN1C=C(C(=O)OCC)C(c2ccccc2)NC1=O` (centres undefined), the “activity change, negative = inhibition” value was 3.64%. The same measure, in the same setting: the value for `CCOC(=O)CN1C(=O)NC(CCc2ccccc2)C(C(C)=O)=C1C` (centres undefined) was -3.94%.

Regarding `CC1(OC(=O)C2CCCC2)C(=O)C=C2C=C(c3ccsc3)N(c3cccc(C#N)c3)C=C2C1=O` (centres undefined), the Potency result was “inactive”. For `CO[C@@H]1c2cc(F)ccc2C(=CCCOC(=O)CC=Cc2ccccc2)[C@H]1C`, the “activity change, negative = inhibition” value is 3.79%. On to `CC12C=C(C=Cc3ccc(Br)cc3)C(C)(C1)C(c1ccc(Br)cc1)CC2=O` (centres undefined), for which the Potency is 1.69 µM (active).

For `CC(=O)N1C(=O)NC(C)=C(C#N)C1c1ccccc1` (centres undefined), the “activity change, negative = inhibition” value is 4.74%.

For the compound `C#CCNC(=O)[C@H]1C=C(OC)C(=O)C[C@H]2c3ccccc3C[C@]12C`, the “activity change, negative = inhibition” value was 7.81%. The same measure, in the same setting: the result for `CCN1C(=NCCCOC(C)C)N[C@H](c2ccccc2)[C@H](C(=O)OC)[C@H]1C` reads 7.55%. For the compound `COc1ccc(-c2nc3c(c4c2C[C@H](c2ccccc2)OC4)CN(S(=O)(=O)c2ccc(C)cc2)CC3)c(C)c1`, the Potency was 1.69 µM (active). Consider `C=C(C(C)=O)C(O)c1cccc(OC)c1` (centres undefined), for which the “activity change, negative = inhibition” value was 6.42%.

Turning to `CC(CCC(=O)OC[C@H]1O[C@H](C#Cc2ccccc2)C=C[C@H]1Oc1ccc(C)cc1)=NOC[C@@H](O)[C@H]1O[C@@H]2OC(C)(C)O[C@H]2[C@@H]1O`, the “activity change, negative = inhibition” value was -14.4%. Same read-out and setting: the result for `CC(C)CON=C1C[C@@H](O)[C@@H](O)[C@@H]2[C@H]3C(=O)N(C4CCCCC4)C(=O)[C@@H]3CC[C@@H]12` reads 13.7%. In the case of `CC(C)(C)c1nc(-c2ccccc2)oc1Nc1ccc2ccccc2c1`, the Potency is 1.9 µM (active). Still for that read-out and setting: the result for `CCN1C(=O)N[C@@H](CCc2ccccc2)[C@@H](C(=O)OC)[C@H]1C` reads “inactive”; that for `Cc1noc(C)c1S(=O)(=O)N1CCc2nc(-c3ccccc3)c3c(c2C1)CO[C@@H](C)C3`, “inactive”. As to `CC(CCN1CCCCc2nc(C)c(C)cc21)=NO[C@@H](C)CN1CCCCc2nc(C)c(C)cc21`, the “activity change, negative = inhibition” value is 9.27%. For the compound `COC(=O)[C@H]1O[C@@H](c2cc(OC)c(C)c(OC)c2O)[C@H](C)[C@@H](O)[C@@H]1C`, the “activity change, negative = inhibition” value is 17.7%. As to `CC1(OC(=O)c2cnc3ccccc3n2)C(=O)C=C2C=C(C3CC3)OC=C2C1=O` (centres undefined), the “activity change, negative = inhibition” value was 11.2%. Same read-out and setting: the value for `CC(=O)OC[C@H]1O[C@H](CC=NO[C@H](C)CN2CCCCc3nc(C)c(C)cc32)C=C[C@@H]1OC(C)=O` was 0.213%. Consider `CCN1C(=NCCc2c[nH]c3ccccc23)NC(c2ccccc2)C(C(=O)OC)=C1C` (centres undefined), for which the Potency result is “inactive”. Still for that read-out and setting: the result for `COc1ccc(-c2nc3c(c4c2C[C@H](c2ccccc2)OC4)CN(C(=O)c2cccnc2)CC3)c(C)c1` reads “inactive”. For the compound `CC(=O)C1=C(C)N(CC#C[Si](C)(C)C)C(=O)N(C(C)=O)C1c1ccccc1` (centres undefined), the “activity change, negative = inhibition” value was -0.207%.

As for `CCCCc1nc2c(c3c1C[C@H](C)OC3)CN(C(=O)c1ccco1)CC2`, the Potency entry was “inactive”.

As for `COC(=O)N[C@@H](c1cccc(F)c1)C(C(C)=O)C(=O)OC` (some centres undefined), the Potency entry is “inactive”.

The values are drawn from PubChem BioAssay (NCATS).
